Assay outcomes as filed in PubChem.
Hits are enriched below; roughly 11% of the tested compounds scored in any of these assays.
ALDH1A1 inh = inhibitors of human aldehyde dehydrogenase 1A1. P00352. Purified ALDH1A1, NADH fluorescence, propionaldehyde substrate. Potency, µM (titrated, usually from 75.3 µM), for inactives: at the highest dose activity, negative = inhibition, hits mostly inhibitors. 220,000 compounds, 7.3% hits. AID 1030;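 also: potency is read from the fitted curve at half-maximal effect; plate controls were no enzyme wells and a reference inhibitor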
HPGD block = inhibitors of human 15-hydroxyprostaglandin dehydrogenase (HPGD) | P15428 | purified HPGD, NADH fluorescence kinetic, PGE2 substrate | Potency, µM, for inactives: top-dose activity change, negative = inhibition, actives largely listed as inhibitors | 150,000 compounds, 4.3% hits | AID 894; also: potency is read from the fitted curve at half-maximal effect
Target sequence (P15428 whole entry, looked up): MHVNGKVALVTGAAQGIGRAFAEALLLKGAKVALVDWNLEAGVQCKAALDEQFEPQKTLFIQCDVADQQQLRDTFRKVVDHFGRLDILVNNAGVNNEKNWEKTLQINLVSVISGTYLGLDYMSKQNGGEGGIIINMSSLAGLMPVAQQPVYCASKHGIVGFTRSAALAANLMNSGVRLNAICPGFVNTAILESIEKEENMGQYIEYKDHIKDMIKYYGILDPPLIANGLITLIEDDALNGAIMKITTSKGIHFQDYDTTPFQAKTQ
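20 nM HPGD preincubated 15 min at room temperature with compound in 50 mM Tris-HCl pH 8, 0.01% Tween 20. Started with 1 mM NAD+ and 30 uM prostaglandin E2; NADH fluorescence (360/450 nm) read 5 times over 30-s intervals, last minus first.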
PNC inhibitor = inhibitors of perinucleolar compartment assembly; activity change (PNC), negative = inhibition, % at 10 µM; PC3M PTB-GFP, PNC prevalence imaging, 16 h; active compounds read low; 140,000 compounds, 3.1% hits;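 active = readout at or below -70, meaning at least 70% loss of cells showing the perinucleolar compartment, a nuclear body marking cancer cells; inconclusive = readout between -30 and a set limit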;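 also: plate controls were DMSO wells for no effect and camptothecin positive control wells for full effect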
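Read-out is percentage of cells bearing a perinucleolar compartment, from automated 20x imaging of fixed, Hoechst-stained PC3M PTB-GFP cells. Cells were seeded 4 h, then exposed 16 h to compound (23 nl of library stock) in duplicate plates.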
The depositor's hits bear a star; ! = not confirmed by another sample; [ ] = remark or other dose. Unless noted, calls follow the shape of the dose curve; as a rule, active = well fitted inhibition curve with a large enough effect (not every such curve was filed as active); inconclusive = small, poorly fitted or top-dose-only effect, or another doubt; inactive = no such curve, though single readings can be large or run the other way. Unless noted, % is scaled to controls: 0 for no effect and ±100 for the full control effect.

`C[C@H](CCC(=O)O)[C@H]1CC[C@H]2[C@H]3C(C[C@H](O)[C@]12C)[C@@]1(C)CC[C@@H](O)C[C@H]1C[C@H]3O` (stereo not given in full) gave ALDH1A1 inh 8% and HPGD block -3%.
O=C(/C=C(\c1ccc(Cl)cc1)n1cncn1)c1ccc(Cl)cc1 was read as ALDH1A1 inh 2.2µM*, HPGD block -24% and PNC inhibitor -18.
CC(C)(C)NC(=O)CSc1nc(N)c(-c2ccccc2)c(=O)[nH]1 was read as ALDH1A1 inh 3%.
`Oc1c(C(Nc2ccccn2)c2ccccn2)ccc2cccnc12` (stereo not given) gave ALDH1A1 inh 3%, HPGD block -14% and PNC inhibitor -26.
OCCSCc1cc(Cl)cc(Cl)c1O was read as ALDH1A1 inh -11%[13.5 µM] and HPGD block 0%.
Screening O=C(NCCC1=CCCCC1)C1CCN(S(=O)(=O)c2cccs2)CC1 returned ALDH1A1 inh 13µM*, HPGD block -2% and PNC inhibitor inconclusive.
`CN(C)NC(=S)Nc1ccc2nc(-c3ccccn3)c(-c3ccccn3)nc2c1` gave ALDH1A1 inh inconclusive, HPGD block -12% and PNC inhibitor 4.
Screening O=C(c1ccc2c(c1)OCCCO2)c1cccs1 returned ALDH1A1 inh -13%, HPGD block 14µM* and PNC inhibitor -29.
Screening NC(=S)n1[nH]c(-c2ccc([N+](=O)[O-])cc2)c(N=Nc2ccc(O)cc2)c1=O returned ALDH1A1 inh inconclusive, HPGD block -29% and PNC inhibitor 0.
CCOc1ccc(NS(=O)(=O)c2ccc(SC)cc2)cc1 was read as ALDH1A1 inh 11µM*, HPGD block -5% and PNC inhibitor -14.
Screening COc1ccc(NC(=S)NN(C)C(=S)Nc2ccc(OC)cc2)cc1 returned ALDH1A1 inh inconclusive, HPGD block -22% and PNC inhibitor -114*.
For CCN(CC)S(=O)(=O)c1cccc(-c2nnc(SCC(N)=O)n2CCc2ccccc2)c1 the results were ALDH1A1 inh inconclusive, HPGD block -5% and PNC inhibitor -24.
For CN(Cc1ccncc1)C1CC(=O)N(c2ccc(Cl)cc2)C1=O (stereo not given) the results were ALDH1A1 inh -10%, HPGD block -5% and PNC inhibitor -28.
`CC(=O)c1cccc(NC(=O)Cc2coc3cc4c(cc23)CCC4)c1` gave ALDH1A1 inh -9%, HPGD block -19% and PNC inhibitor 38.
Screening COc1cc(N=Nc2cccc(S(N)(=O)=O)c2)c2ccccc2c1N returned ALDH1A1 inh 7.9µM*! and HPGD block -12%.
CCC(=O)c1ccc(OCC(=O)OCC(=O)Nc2sccc2C(N)=O)cc1 was read as ALDH1A1 inh 5%.
`Clc1ncc(Cn2cccn2)s1` gave ALDH1A1 inh 7%.
CC(=O)c1ccc(NC(=O)/C(Cl)=C/c2ccccc2)cc1 was read as ALDH1A1 inh -3%.
`CCCCN(C)CCC(=O)Nc1ccc2c(c1)CCC2` gave ALDH1A1 inh 14%.
For CCCn1c(C)nc2c(NCCO)nc(C)nc21 the results were ALDH1A1 inh 1% and HPGD block -4%.
`CC1CCC(C(C)C)[C@H](OC(=O)c2ccccc2)C1` (stereo not given in full) gave ALDH1A1 inh -11% and HPGD block -6%.
`CCOC(=O)CNC(=O)CSc1nc(-c2ccccc2)ns1` gave ALDH1A1 inh 25µM*.
`Cc1ccnc(SCc2cc(=O)c(OC(=O)c3ccc(Cl)c([N+](=O)[O-])c3)co2)n1` gave ALDH1A1 inh 7.5µM*, HPGD block inconclusive and PNC inhibitor 27.
For Cc1c(-c2nc(N)nc(C3CC3)c2C)nc(N)nc1C1CC1 the results were ALDH1A1 inh -2%[13.5 µM] and HPGD block -5%.
Screening COc1cccc(/C=C(/C#N)c2ccc(F)cc2)c1OCc1cccc(C(=O)O)c1 returned ALDH1A1 inh 13µM*, HPGD block inconclusive and PNC inhibitor -7.
For CC(C)C(=O)NC(=O)COC(=O)/C=C/c1cccs1 the results were ALDH1A1 inh -4%.
COc1cc2c(cc1OC)C1(CCCC1)CNC2c1cccc([N+](=O)[O-])c1 (stereo not given) was read as ALDH1A1 inh 7%.
For CN(C(=O)COC(=O)c1ccc2ccccc2n1)C1CCS(=O)(=O)C1 (stereo not given) the results were ALDH1A1 inh -2%.
For CCN(CC)S(=O)(=O)c1ccc(N2CCOCC2)c(NC(=O)c2cccc3ccccc23)c1 the results were ALDH1A1 inh 13µM*, HPGD block -18% and PNC inhibitor inconclusive.
`O=C(C1CCCO1)N1CCN(C(=S)Nc2ccccc2F)CC1` (stereo not given) gave ALDH1A1 inh -5%, HPGD block -5% and PNC inhibitor 26.
For Cc1ccc(C)n1-n1cnc2sc3c(c2c1=O)CCCCC3 the results were ALDH1A1 inh inconclusive, HPGD block -5% and PNC inhibitor 7.
Nc1nc(SCC(=O)NCCc2ccccc2)[nH]c(=O)c1-c1ccccc1 was read as ALDH1A1 inh -2%.
Screening CN1CCN(CC(=O)Nc2ccc(Oc3ccccc3)cc2)CC1 returned ALDH1A1 inh -8%, HPGD block -16% and PNC inhibitor 13.
For COC(=O)C1=CC(C(=O)c2cccs2)=NN(c2ccc(OC)cc2)C1C(=O)OC (stereo not given) the results were ALDH1A1 inh -8%, HPGD block -18% and PNC inhibitor 35.
`CCOC(=O)c1c(NC(=O)Cn2nnc(-c3ccc(Cl)cc3)n2)sc(C)c1C` gave ALDH1A1 inh 1%, HPGD block -3% and PNC inhibitor 7.
Screening COc1ccc(CNCC(=O)Nc2ccccc2-n2cccc2)cc1 returned ALDH1A1 inh 28µM*.
Screening O=C(NCc1ccco1)C(=O)NCc1ccccc1Cl returned ALDH1A1 inh 5%, HPGD block -16% and PNC inhibitor 86.
For CN[C@@H](c1ccncc1)[C@@H](NC)c1ccncc1 the results were ALDH1A1 inh 3%[13.5 µM] and HPGD block -8%.
For CCC(Oc1ccccc1)C(=O)NC1CCSC1=O (stereo not given) the results were ALDH1A1 inh 6.3µM*.
`CN1/C(=C/C=N/n2cnnc2)C(C)(C)c2ccccc21` gave ALDH1A1 inh 3%, HPGD block -24% and PNC inhibitor inconclusive.
Screening Cc1cc(C)n(C(=O)Cn2nc([N+](=O)[O-])c(Br)c2C)n1 returned ALDH1A1 inh 0%.
For CCCN1Cc2cccc(C(=O)Nc3ccc4c(c3)OCO4)c2C1=O the results were ALDH1A1 inh -13%, HPGD block -11% and PNC inhibitor 11.
For COc1cccc(CC(NC(C)=O)C(=O)NC2CCN(C(=O)C3CC3)CC2)c1OC (stereo not given) the results were ALDH1A1 inh 2%.
`CCOC(=O)N1CCN(C(=O)CCNS(=O)(=O)c2ccc3c(c2)c(=O)n(C)c(=O)n3C)CC1` gave ALDH1A1 inh -6%.
For CC(C)=CCC/C(C)=C/CO/N=C1/C[C@@H](O)[C@@H](O)[C@@H]2[C@@H]3C(=O)N(C[C@@H]4CCCO4)C(=O)[C@H]3CC[C@@H]12 the results were ALDH1A1 inh -1%[13.5 µM].
Screening Cc1[nH]c2ccccc2c1/C=N/NC(=O)c1cccc([N+](=O)[O-])c1 returned ALDH1A1 inh 0%.
Screening O=C(NC(=S)Nc1ccc2[nH]ncc2c1)c1ccccc1 returned ALDH1A1 inh 10µM*, HPGD block inconclusive and PNC inhibitor inconclusive.
Screening Cc1cc(C)nc(SCc2ccc(C(=O)N/N=C/C3CCCCC3)cc2)n1 returned ALDH1A1 inh inconclusive, HPGD block -17% and PNC inhibitor -24.
